Test results as given in the supplement of paper PMC10127200.
Counter-ions that a name gives are not always drawn.

What follows are compounds tested on HEPG2 (assay: Euclidean distance of Cell Painting phenotypic profile (signed KS, 77 features) to DMSO centroid (dimensionless distance); 5 or 10 uM (library dependent); higher = stronger phenotypic change vs DMSO (phenoactivity)). Conditions: 48 h.
Procedure, shortened: (§1)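 Five cancer lines and a healthy fibroblast line received library compounds at 10 or 5 uM (library-dependent, 0.1% DMSO final) for 48 h. Stained cells were imaged confocally at 20X (9 fields/well). Harmony extracted 77 features, each scored as a signed Kolmogorov-Smirnov statistic against same-plate vehicle wells. Profiles were plate-position corrected, correlation-weighted and replicate-averaged at the top dose. Phenoactivity is the Euclidean distance from each profile to the median vehicle profile.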
For `CN1c2ccccc2C(=O)N2CCc3c([nH]c4ccccc34)C21` (stereo in doubt) [Evodiamine], the Euclidean distance was 2.03.
With `CCN(CC)CCOc1ccc(C(=C(Cl)c2ccccc2)c2ccccc2)cc1` [Clomifene citrate] the Euclidean distance was 4.07.
`C[C@H](CCC(=O)O)[C@H]1CC[C@H]2[C@@H]3[C@@H](O)C[C@@H]4C[C@H](O)CC[C@]4(C)[C@H]3CC[C@]12C` [Ursodiol] gave an Euclidean distance of 0.517.
In the case of `COc1ccc(CN(CCN(C)C)c2ccccn2)cc1` [Pyrilamine Maleate], the Euclidean distance is reported as 0.605.
With `Cc1ccccc1C(OCCN(C)C)c1ccccc1` (stereo not drawn) [Orphenadrine Hydrochloride] the Euclidean distance was 0.938.
`NCCCC(N)(C(=O)O)C(F)F` (stereo not drawn) [Eflornithine hydrochloride hydrate] was tested, and the Euclidean distance was 0.792.
In the case of `CCOC(=O)c1ncn2c1CN(C)C(=O)c1cc(F)ccc1-2` [Flumazenil], the Euclidean distance is reported as 0.383.
In the case of `C[C@]12C=CC(=O)C=C1CC[C@H]1[C@@H]3C[C@@H](O)[C@](O)(C(=O)CO)[C@@]3(C)C[C@H](O)[C@@]12F` [Triamcinolone], the Euclidean distance is reported as 1.35.

Each compound was assayed on OVCAR4 in the same assay as above. Conditions: 48 h.
Procedure, shortened: as §1
With `CNC(=O)c1c(C)oc2cc(Oc3ncnc4cc(OC)c(OC)cc34)ccc12` [Fruquintinib] the Euclidean distance was 1.44.
For `CCOC(=O)N[C@@H]1CC[C@@H]2[C@@H](C1)C[C@H]1C(=O)O[C@H](C)[C@H]1[C@H]2/C=C/c1ccc(-c2cccc(F)c2)cn1` [Vorapaxar], the Euclidean distance was 1.31.
For `CC(C)(C)CC(C)(C)c1ccc(O)c(Cc2ccc(Cl)cc2Cl)c1` [Clofoctol], the Euclidean distance was 1.7.
In the case of `COc1ccc2cc1Oc1ccc(cc1)C[C@H]1c3cc(c(OC)cc3CCN1C)Oc1c(OC)c(OC)cc3c1[C@H](C2)N(C)CC3` [Tetrandrine], the Euclidean distance is reported as 2.11.
In the case of `CNC(=O)c1cc(COc2nnc(Nc3ccc(Cl)cc3)c3ccoc23)ccn1` [Telatinib], the Euclidean distance is reported as 1.74.
Compound `CC(C)Oc1ccc(-c2nn([C@@H](C)c3oc4ccc(F)cc4c(=O)c3-c3cccc(F)c3)c3ncnc(N)c23)cc1F` [umbralisib (TGR-1202)] has an Euclidean distance of 0.974.
For `C=CC(=O)N1CC/C(=C\c2ccc(F)c([N+](=O)[O-])c2)C(=O)/C(=C/c2ccc(F)c([N+](=O)[O-])c2)C1`, the Euclidean distance was 6.21.
`NC(=O)c1nc(F)cnc1O` [Favipiravir (T-705)] gave an Euclidean distance of 0.894.
With `Cn1ccnc1S` [Methimazole] the Euclidean distance was 2.25.
Work on `CCCCCCCCCC(=O)N[C@@H](Cc1c[nH]c2ccccc12)C(=O)N[C@H](CC(N)=O)C(=O)N[C@@H](CC(=O)O)C(=O)N[C@@H]1C(=O)NCC(=O)N[C@@H](CCCN)C(=O)N[C@@H](CC(=O)O)C(=O)N[C@H](C)C(=O)N[C@@H](CC(=O)O)C(=O)NCC(=O)N[C@H](CO)C(=O)N[C@@H]([C@H](C)CC(=O)O)C(=O)N[C@@H](CC(=O)c2ccccc2N)C(=O)O[C@@H]1C` [Daptomycin] yielded an Euclidean distance of 1.14.
In the case of `COC(=O)CCc1ccc(OCC(O)CNC(C)C)cc1` (stereo not drawn) [Esmolol HCl], the Euclidean distance is reported as 1.12.
Compound `c1ccc(C2CN3CCSC3=N2)cc1` (stereo not drawn) [Tetramisole HCl] has an Euclidean distance of 1.25.
`N#C[C@@H]1C[C@@H]2C[C@@H]2N1C(=O)[C@@H](N)C12CC3CC(CC(O)(C3)C1)C2` [Saxagliptin hydrate] was tested, and the Euclidean distance was 1.53.
`CN(C(=O)c1ccc(F)cc1C(F)(F)F)C1CCN(c2nnc(-c3ccnn3C)c3ccccc23)CC1` was tested, and the Euclidean distance was 1.53.
`COC(=O)C1=C(C#N)NC(C)=C(C(=O)OC(C)C)C1c1cccc([N+](=O)[O-])c1` (stereo not drawn) [Nilvadipine] was tested, and the Euclidean distance was 1.34.
Work on `CCC(NC(C)C)C(O)c1ccc(O)c(O)c1` (stereo not drawn) [Isoetharine Mesylate] yielded an Euclidean distance of 1.01.
`CC12CCC(CC1)C(C)(C)O2` [Eucalyptol] gave an Euclidean distance of 0.746.
Work on `Cc1nnc(C(=O)NC(C)(C)c2nc(C(=O)NCc3ccc(F)cc3)c(O)c(=O)n2C)o1` [Raltegravir (MK-0518)] yielded an Euclidean distance of 1.35.
`Cc1c(OCC(F)(F)F)ccnc1C[S+]([O-])c1nc2ccccc2[nH]1` (stereo not drawn) [Lansoprazole] gave an Euclidean distance of 0.948.
With `C[C@@H](O)[C@H]1C(=O)N2C(C(=O)O)=C(S[C@@H]3CN[C@H](C(=O)Nc4cccc(C(=O)O)c4)C3)[C@H](C)[C@H]12` [Ertapenem sodium] the Euclidean distance was 0.913.
`C=CCc1ccc(O)c(-c2cc(CC=C)ccc2O)c1` [Magnolol] showed an Euclidean distance of 1.17.
For `O=c1c(-c2ccc(O)cc2)coc2cc(O[C@@H]3O[C@H](CO)[C@@H](O)[C@H](O)[C@H]3O)ccc12` [Daidzin], the Euclidean distance was 1.17.
Work on `Nc1[nH]cnc2ncnc1-2` [Adenine HCl] yielded an Euclidean distance of 1.59.
`OCCOCCN1CCN(C2=Nc3ccccc3Sc3ccccc32)CC1` [Quetiapine] was tested, and the Euclidean distance was 0.901.
In the case of `C=C(C)[C@@H]1CC=C(CO)CC1` [Perillyl alcohol], the Euclidean distance is reported as 1.74.
With `CC(C)n1c(/C=C/C(O)CC(O)CC(=O)O)c(-c2ccc(F)cc2)c2ccccc21` (stereo not drawn) [Fluvastatin Sodium] the Euclidean distance was 2.29.
Work on `C=C1C(=O)O[C@@H]2/C=C(\C)CC/C=C(\C)CC[C@@H]12` [Costunolide] yielded an Euclidean distance of 0.93.
`CCCCC1(COC(=O)CCC(=O)O)C(=O)N(c2ccccc2)N(c2ccccc2)C1=O` [Suxibuzone] showed an Euclidean distance of 1.57.
In the case of `O=C(/C=C/C=C/c1ccc2c(c1)OCO2)N1CCCCC1` [Piperine], the Euclidean distance is reported as 1.49.
`CC(C)C(=O)Nc1ccc([N+](=O)[O-])c(C(F)(F)F)c1` [Flutamide] showed an Euclidean distance of 1.99.
For `CN[C@@H]1CCc2[nH]c3ccc(C(N)=O)cc3c2C1` [Frovatriptan Succinate], the Euclidean distance was 1.29.
Work on `COc1ccc2cc3[n+](cc2c1OC)CCc1cc2c(cc1-3)OCO2` [Berberine chloride] yielded an Euclidean distance of 1.31.
`CN1c2ccccc2C(=O)N2CCc3c([nH]c4ccccc34)C21` (stereo in doubt) [Evodiamine] was tested, and the Euclidean distance was 1.81.
`CCN(CC)CCOc1ccc(C(=C(Cl)c2ccccc2)c2ccccc2)cc1` [Clomifene citrate] showed an Euclidean distance of 3.4.
`C[C@H](CCC(=O)O)[C@H]1CC[C@H]2[C@@H]3[C@@H](O)C[C@@H]4C[C@H](O)CC[C@]4(C)[C@H]3CC[C@]12C` [Ursodiol] was tested, and the Euclidean distance was 0.943.
In the case of `COc1ccc(CN(CCN(C)C)c2ccccn2)cc1` [Pyrilamine Maleate], the Euclidean distance is reported as 1.5.
For `Cc1ccccc1C(OCCN(C)C)c1ccccc1` (stereo not drawn) [Orphenadrine Hydrochloride], the Euclidean distance was 1.08.
`NCCCC(N)(C(=O)O)C(F)F` (stereo not drawn) [Eflornithine hydrochloride hydrate] was tested, and the Euclidean distance was 1.43.
Work on `CCOC(=O)c1ncn2c1CN(C)C(=O)c1cc(F)ccc1-2` [Flumazenil] yielded an Euclidean distance of 0.959.
With `C[C@]12C=CC(=O)C=C1CC[C@H]1[C@@H]3C[C@@H](O)[C@](O)(C(=O)CO)[C@@]3(C)C[C@H](O)[C@@]12F` [Triamcinolone] the Euclidean distance was 1.94.
